According to PubChem BioAssay (NCI):
This is part of a sample that, as a whole, favours compounds with a hit. Of some 83,000 tested, about 20% had one in any assay.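 For each line, cells grew in 96-well plates with the test compound present at a single concentration for 48 hours.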 Unmarked numbers belong to inactive results. Calls of active or inactive are those of the source. Rule for the calls: active = growth percent below 10; inactive = the rest.

Each compound was assayed on 786-0 renal (assay: NCI-60 one-dose screen, 48 h (100 = growth as untreated, 0 = no growth, -100 = all killed)). Conditions: 10 µM unless noted.

| Compound | growth |
| --- | --- |
| COc1ccc(C(=O)Cn2c(C(=O)c3ccc(Cl)cc3)nc3ccccc32)cc1 | 64.6% |
| O=C1/C(=C/c2ccccc2F)CN(C(=O)C(Cl)Cl)C/C1=C\c1ccccc1F | -71.9% (active) |
| CCOC(=O)C1=C(C)C(Cl)=N/C1=C\c1[nH]c(Cl)c(C)c1C(=O)OCC | 97.7% |
| COc1ccc(/C=C/C(c2cc(OC)c(OC)c(OC)c2)n2cncn2)cc1 (stereo unspecified) | 39.6% |
| CCN1C(=O)N(CC)C2C1NC(=S)N2/N=C/c1ccc(C(F)(F)F)cc1 (stereo unspecified) | 79.7% |
| C[C@H](CCCC(=O)NCC#CCN1CCN(C)CC1)[C@H]1CC[C@H]2[C@@H]3CC[C@@H]4CC(=O)CC[C@]4(C)[C@H]3CC[C@]12C | 97% |
| Fc1cccc(-c2ccc3c(c2)C2(CCNCC2)CN3)c1 | 98.5% |
| CCN1C(=O)N(CC)C2Nn3c(s/c(=C\c4ccccc4Br)c3=O)=NC21 (stereo unspecified) | 25.3% |
| O=C(NCc1cccc(CNC(=O)Nc2nc3ccccc3[nH]2)c1)Nc1nc2ccccc2[nH]1 | -42.8% (active) |
| O=C1Nc2ccccc2/C1=C\c1c[nH]c2ccc(Br)cc12 | 109% |
| COc1cc(C2C(C(=O)OCc3ccccc3)=C(C)NC(C)=C2C(=O)OCc2ccccc2)cc(OC)c1OC | 25.2% |
| CCn1cc(CNc2ccc(C(=O)Nc3cc4cc(OC)c(OC)cc4c(C)n3)cc2)cn1 | 70.4% |
| COc1cc(/C=C/C(=O)/C=C(O)/C=C/c2ccc(OC(=O)C34CC5CC(CC(C5)C3)C4)c(OC)c2)ccc1OC(=O)C12CC3CC(CC(C3)C1)C2 | 105% |
| COc1ccc(C2=CN3CC=CC3CC2=O)cc1 (stereo unspecified) | 88.8% |
| C=C(C)[C@@H]1CCC[C@]2(C(=O)O)CC[C@]3(C)[C@@H](CC[C@@H]4[C@@]5(C)C/C(=C/c6ccncc6)C(=O)C(C)(C)[C@@H]5CC[C@]43C)[C@@H]12 | 39.8% |
| FC(F)(F)c1ccc(Cn2cc(CSc3nc4ccccc4s3)nn2)cc1 | 98.1% |
| CCCn1nc(C(=O)N(C)Cc2ccccc2)c2c1CCC(N1CCc3ccccc31)C2 (stereo unspecified) | 95.2% |
| CCN1C(=O)N(CC)C2C1NN=c1s/c(=C\c3cnc(C)n3C)c(=O)n12 (stereo unspecified) | 28.4% |
| CCOC(=O)c1c(C)nc2ccccc2c1/C=C/c1ccccc1 | 88.6% |
| CN1CCN(C(=S)SCCCCOc2cc(=O)oc3ccccc23)CC1 | 96.9% |
| Nc1nc(N)c2c(n1)NC(c1cccc(Nc3ccnc4cc(C(F)(F)F)ccc34)c1)CC(c1ccc(Br)cc1)=N2 (stereo unspecified) | 68.9% |
| O=C(Nc1ccc(Cl)cc1)Oc1c(Cl)c(Cl)c(Cl)c(Cl)c1Cl | 94.7% |
| CC(=O)/C(=C/c1ccc([N+](=O)[O-])cc1)C(=O)c1ccccc1 | 92.5% |
| Cc1cccc(N2CCC(=O)NC2=S)c1 | 103% |
| Cc1ccc(S(=O)(=O)OCCCOS(=O)(=O)c2ccc(C)cc2)cc1 | 90.8% |
| CCOC(=O)c1c(C)nc2c(c1N)CC(=O)N2Cc1ccc(OC)cc1 | 6.69% (active) |

These compounds were tested on COLO 205 colon in the same assay as above. Conditions: 10 µM unless noted.

| Compound | growth |
| --- | --- |
| CCNC(=O)Oc1ccc(/C(=C(/C)Cc2ccc(OC)cc2)c2ccc(OCCN3CCCCC3)cc2)cc1 | 20.9% |
| COC(=O)C(Cc1ccccc1)NC(=O)c1ccc(NC(=O)c2[nH]c(C)c(Cl)c2Cl)c(OC(C)C)c1 (stereo unspecified) | 102% |
| Cc1ccc(S(=O)(=O)Oc2ccc3sc4cccc(NCCN(C)C)c4c(=O)c3c2)cc1 | -83.8% (active) |
| O=C(Nc1ncccc1OCc1ccccc1)NC1CCCCCC1 | 103% |
| CCNc1nc(O)c(/C=C2\C=Nc3ncccc32)s1 | -33.3% (active) |
| Ic1ccccc1I | 127% |
| CC1=C2[C@@H](CC1)[C@]1(C)O[C@@](C3CCCCC3)(C[C@H]1OC(=O)CO)[C@H]2OC(=O)/C=C/c1ccccc1 | 93.8% |
| Cc1ccc(-c2csc(NC(=O)c3ccccc3CN3C(=O)c4ccccc4C3=O)n2)cc1 | 103% |
| Oc1c(CN2CCCC2)cc(CSCc2ccccc2)c2cccnc12 | 51% |
| Cc1ccc(-c2nc(SCc3nc4cc(Cl)c(Cl)cc4[nH]3)[nH]c(=O)c2C#N)cc1 | 107% |
| CC/C=C\CCC/C=C1/C(=O)C=C[C@@H]1C/C=C\CCCC(=O)OC | 49.7% |
| C=C1C(=O)O[C@H]2[C@H]1CC/C(Cn1cc(CCC)nn1)=C\CC[C@@]1(C)O[C@@H]21 | -72.1% (active) |
| CN(C)CCCC1(c2ccc(F)cc2)OCc2cc(-c3ccc4cc[nH]c4c3)ccc21 (stereo unspecified) | 9.88% (active) |
| COc1ccc(CCN(CC(=O)N(CC(N)=O)C2CCC[C@@H]2OCc2ccccc2)C(=O)CN(C(=O)CN(CCc2ccc(Cl)cc2)C(=O)CN(C(=O)CN(C)Cc2ccccc2F)[C@H](C)C2CCCCC2)[C@H](C)C2CCCCC2)cc1OC (stereo partly specified) | -17.4% (active) |
| COc1ccc(C(=O)Cn2c(C(=O)c3ccc(Cl)cc3)nc3ccccc32)cc1 | 111% |
| O=C1/C(=C/c2ccccc2F)CN(C(=O)C(Cl)Cl)C/C1=C\c1ccccc1F | -57.6% (active) |
| CCOC(=O)C1=C(C)C(Cl)=N/C1=C\c1[nH]c(Cl)c(C)c1C(=O)OCC | 107% |
| COc1ccc(/C=C/C(c2cc(OC)c(OC)c(OC)c2)n2cncn2)cc1 (stereo unspecified) | 30.7% |
| CCN1C(=O)N(CC)C2C1NC(=S)N2/N=C/c1ccc(C(F)(F)F)cc1 (stereo unspecified) | 80.7% |
| C[C@H](CCCC(=O)NCC#CCN1CCN(C)CC1)[C@H]1CC[C@H]2[C@@H]3CC[C@@H]4CC(=O)CC[C@]4(C)[C@H]3CC[C@]12C | 95.1% |

| Compound | growth |
| --- | --- |
| Fc1cccc(-c2ccc3c(c2)C2(CCNCC2)CN3)c1 | 107% |
| CCN1C(=O)N(CC)C2Nn3c(s/c(=C\c4ccccc4Br)c3=O)=NC21 (stereo unspecified) | 14.4% |
| O=C(NCc1cccc(CNC(=O)Nc2nc3ccccc3[nH]2)c1)Nc1nc2ccccc2[nH]1 | -2.34% (active) |
| O=C1Nc2ccccc2/C1=C\c1c[nH]c2ccc(Br)cc12 | 57.5% |
| COc1cc(C2C(C(=O)OCc3ccccc3)=C(C)NC(C)=C2C(=O)OCc2ccccc2)cc(OC)c1OC | -47.7% (active) |
| CCn1cc(CNc2ccc(C(=O)Nc3cc4cc(OC)c(OC)cc4c(C)n3)cc2)cn1 | 42.1% |
| COc1cc(/C=C/C(=O)/C=C(O)/C=C/c2ccc(OC(=O)C34CC5CC(CC(C5)C3)C4)c(OC)c2)ccc1OC(=O)C12CC3CC(CC(C3)C1)C2 | 112% |
| COc1ccc(C2=CN3CC=CC3CC2=O)cc1 (stereo unspecified) | 102% |
| C=C(C)[C@@H]1CCC[C@]2(C(=O)O)CC[C@]3(C)[C@@H](CC[C@@H]4[C@@]5(C)C/C(=C/c6ccncc6)C(=O)C(C)(C)[C@@H]5CC[C@]43C)[C@@H]12 | 6.51% (active) |
| FC(F)(F)c1ccc(Cn2cc(CSc3nc4ccccc4s3)nn2)cc1 | 103% |
| CCCn1nc(C(=O)N(C)Cc2ccccc2)c2c1CCC(N1CCc3ccccc31)C2 (stereo unspecified) | 117% |
| CCN1C(=O)N(CC)C2C1NN=c1s/c(=C\c3cnc(C)n3C)c(=O)n12 (stereo unspecified) | 14.5% |
| CCOC(=O)c1c(C)nc2ccccc2c1/C=C/c1ccccc1 | 84.1% |
| CN1CCN(C(=S)SCCCCOc2cc(=O)oc3ccccc23)CC1 | 86.4% |
| Nc1nc(N)c2c(n1)NC(c1cccc(Nc3ccnc4cc(C(F)(F)F)ccc34)c1)CC(c1ccc(Br)cc1)=N2 (stereo unspecified) | 34% |
| O=C(Nc1ccc(Cl)cc1)Oc1c(Cl)c(Cl)c(Cl)c(Cl)c1Cl | 105% |
| CC(=O)/C(=C/c1ccc([N+](=O)[O-])cc1)C(=O)c1ccccc1 | 90% |
| Cc1cccc(N2CCC(=O)NC2=S)c1 | 119% |
| Cc1ccc(S(=O)(=O)OCCCOS(=O)(=O)c2ccc(C)cc2)cc1 | 110% |
| CCOC(=O)c1c(C)nc2c(c1N)CC(=O)N2Cc1ccc(OC)cc1 | 95.4% |
